Assay results published in PubChem BioAssay (Tox21).
“And” between values parts separate entries of the source, which are not always exact repeats. Equal values may be shown once. Records with an inconclusive call do not appear. More than one record can exist for a structure, and the calls need not agree. The source made the active and inactive calls. Unless noted, calls come from the whole dose curve.

Experiments:
[1] = Nuclear factor erythroid 2-related factor 2/antioxidant responsive element (Nrf2/ARE) small molecule agonists: qHTS cell viability counter screen in human keratinocytes (AID 1919968; active = well fitted curve in the direction sought with a large enough effect in the repeat runs; an effect the other way counts as inactive or inconclusive; note: nearly all actives have a fitted effect of over 55% in size; note: potency is the fitted concentration of half-maximal effect)
In short: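 In human HaCaT keratinocytes stably expressing an ARE-driven luciferase, compound exposure lasted 23 h at 37 C under 5% CO2. Viable cells are quantified with a protease-based fluorogenic reagent (CellTiter-Fluor) read 1 h after addition.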

[2] = Nuclear factor erythroid 2-related factor 2/antioxidant responsive element (Nrf2/ARE) small molecule agonists: luciferase reporter gene qHTS assay in human keratinocytes (AID 1919969); note: nearly all actives have a fitted effect of over 35% in size; note: potency is the fitted concentration of half-maximal effect
[3] = target: Gonadotropin-releasing hormone receptor (Homo sapiens) (UniProt P30968); assay: Human gonadotropin-releasing hormone receptor (GnRHR) small molecule agonists, calcium flux assay in GnRHR-HEK293 cells (AID 1920063); note: nearly all actives have a fitted effect of over 35% in size
In short: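 Intracellular calcium rise is the read-out: engineered human GnRHR HEK293 cells, dye-loaded, are exposed to DMSO-dissolved compounds and fluorescence at Ex/Em 480/540 is tracked for 3 min.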

[4] = target: KiSS-1 receptor (Homo sapiens) (UniProt Q969F8); assay: Human kisspeptin (KISS1R) small molecule agonists, calcium flux assay in KISS1R-HEK293 cells (AID 1920064; active = well fitted curve in the direction sought with a large enough effect in the repeat runs; an effect the other way counts as inactive or inconclusive)
In short: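 Concentration-response testing used 15 concentrations in triplicate on human KISS1R-expressing HEK293 cells. Calcium-dependent fluorescence (Ex/Em 480/540) was followed kinetically for 3 min after compound transfer.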

[5] = G protein-coupled receptor (GPCR) small molecule agonists, calcium flux assay: HEK293 wild type cell line counter screen (AID 1920065)
In short: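 Fluorescence intensity signals activation. After overnight (18 h) culture and a 1 h calcium dye load at 37 C, compounds are added by pin tool and the plate read at 480/540 nm for 3 min in 1 s steps.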

[6] = p53 small molecule agonists, cell-based qHTS assay with human liver microsomes (AID 1963577);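 note: p53 response element beta-lactamase reporter cells with liver microsomes plus NADPH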
In short: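 HLM-supplemented p53RE-bla reporter assay: 16 h compound exposure at 37 C, microsomes and NADPH each 0.5 mg/mL final, read by fluorescence intensity.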

[7] = p53 small molecule agonists, cell-based qHTS assay with rat liver microsomes (AID 1963578)
In short: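 Quantitative HTS of the Tox21 10K library: p53RE-bla cells, rat liver microsomes plus NADPH at 0.5 mg/mL final each, 16 h at 37 C, beta-lactamase fluorescence detection.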

[8] = p53 small molecule agonists, cell-based qHTS assay with human liver microsomes: qHTS cell viability counter screen (AID 1963579); note: nearly all actives have a fitted effect of over 45% in size
In short: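 Viability of p53RE-bla cells is measured as CellTiter-Glo luminescence following a 16 h, 37 C incubation with compound, liver microsomes from human donors and NADPH.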

[9] = p53 small molecule agonists, cell-based qHTS assay with rat liver microsomes: qHTS cell viability counter screen (AID 1963580); note: nearly all actives have a fitted effect of over 45% in size
In short: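 Counter screen for cytotoxicity under metabolic activation: rat liver microsomes and NADPH, 0.5 mg/mL final each, added with compounds to p53RE-bla HCT-116 cells; 16 h at 37 C, then ATP luminescence read.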

[10] = p53 small molecule agonists, cell-based qHTS assay: qHTS cell viability counter screen (AID 1963581); note: nearly all actives have a fitted effect of over 45% in size; note: potency is the fitted concentration of half-maximal effect
In short: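 Luminescence from CellTiter-Glo, reflecting ATP content, serves as the cytotoxicity measure; it is taken after the 2 h reporter substrate step in HCT-116 p53RE-bla cells dosed for 16 h at 37 C.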

[11] = p53 small molecule agonists, cell-based qHTS assay (AID 1963582; active = well fitted activation curve with a large enough effect in the signal ratio in the repeat runs, not every such curve was filed as active; the % refers to the signal ratio)
In short: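 After plating, p53RE-bla cells sat 5 h in the incubator; compounds or DMSO vehicle were pinned in; a 16 h incubation at 37 C followed; FRET substrate was added and, 2 h later at RT, fluorescence was measured.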

[12] = target: 5-hydroxytryptamine receptor 2A (Homo sapiens) (UniProt P28223); assay: 5-hydroxytryptamine receptor 2A (HTR2A) small molecule antagonists, cell-based qHTS assay (AID 1963586); note: nearly all actives have a fitted effect of over 45% in size
In short: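 CHO cells stably expressing human HTR2A were plated for 18 h at 37 C, then loaded with calcium dye for 1 h. Compounds were preincubated 5 min at room temperature before DOI (4 nM solution) was added. Kinetic fluorescence was read for 3 min.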

[13] = target: 5-hydroxytryptamine receptor 2A (Homo sapiens) (UniProt P28223); assay: 5-hydroxytryptamine receptor 2A (HTR2A) small molecule agonists, cell-based qHTS assay (AID 1963587); note: nearly all actives have a fitted effect of over 30% in size; note: potency is the fitted concentration of half-maximal effect
In short: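 HTR2A-CHO cells, plated 18 h at 37 C/5% CO2, dye-loaded 1 h at 37 C; compounds in DMSO added by pin tool (agonist mode). Intracellular calcium flux read as kinetic fluorescence on FDSS over 2 min at 1 s intervals.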

[14] = target: Muscarinic acetylcholine receptor M1 (Homo sapiens) (UniProt P11229); assay: Cholinergic receptor muscarinic 1 (CHRM1) small molecule antagonists, cell-based qHTS assay (AID 1963588); note: nearly all actives have a fitted effect of over 40% in size; note: potency is the fitted concentration of half-maximal effect
In short: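 Compounds were tested at 15 concentrations in three independent runs. Dye-loaded CHRM1-CHO cells were exposed 5 min at room temperature before stimulation by acetylcholine added at 50nM. Intracellular calcium was read kinetically on FDSS for 3 min.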

[15] = target: Muscarinic acetylcholine receptor M1 (Homo sapiens) (UniProt P11229); assay: Cholinergic receptor muscarinic 1 (CHRM1) small molecule agonists, cell-based qHTS assay (AID 1963589); note: nearly all actives have a fitted effect of over 35% in size
In short: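 Fluorescent calcium dye reports M1 activation in stably transfected CHO cells. Compounds, 15 concentrations, added after 1 h dye loading at 37 C; kinetic reading at 1 sec intervals.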

[16] = cAMP Responsive Elements (CRE) small molecule agonists, cell-based qHTS assay (AID 1963590)
In short: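 Compound exposure lasted 3 h at 37 C/5% CO2 in CRE-bla HEK 293T cells grown in assay medium with 10% dialyzed FBS and 25 mM HEPES. Reporter signal came from LiveBLAzer B/G FRET substrate, 2 h, room temperature.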

[17] = cAMP Responsive Elements (CRE) small molecule antagonists, cell-based qHTS assay (AID 1963591; active = well fitted inhibition curve with a large enough effect in the signal ratio in the repeat runs, not every such curve was filed as active; the % refers to the signal ratio)
In short: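 Stimulation used NKH477 at a final 0.25 uM for 3 h in compound-treated CRE-bla HEK293T cells, seeded 18 h beforehand. Reporter activity was measured with LiveBLAzer B/G FRET substrate after 2 h at room temperature.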

[18] = target: D(2) dopamine receptor (Homo sapiens) (UniProt P14416); assay: Dopamine D2 receptor (DRD2) small molecule agonists, cell-based qHTS assay (AID 1963594); note: nearly all actives have a fitted effect of over 35% in size
In short: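 HEK293 cells stably expressing DRD2 were cultured 24 h at 37 C, then given Ro20-1724 (0.1 mM final) and compounds for 10 min at room temperature. NKH477 (200nM) was then added for 30 min. cAMP was read by HTRF.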

[19] = target: D(2) dopamine receptor (Homo sapiens) (UniProt P14416); assay: Dopamine D2 receptor (DRD2) small molecule antagonists, cell-based qHTS assay (AID 1963595; active = well fitted inhibition curve with a large enough effect in the signal ratio in the repeat runs, with a control signal flat; the % refers to the signal ratio)
In short: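 Antagonist mode in DRD2-HEK293 cells: after compound addition with 0.1 mM Ro20-1724, cells received quinpirole (12 nM) and NKH477 (200 nM) for 30 min at room temperature; HTRF cAMP read after 1 h detection.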

[20] = target: Beta-2 adrenergic receptor (Homo sapiens) (UniProt P07550); assay: Adrenergic beta2 receptor (ADRB2) small molecule antagonists, cell-based qHTS assay (AID 1963592); note: series mostly up to about 92 µM; nearly all actives have a fitted effect of over 50% in size
In short: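 Assay format: CHO-ADRB2 cells, 18-20hr seeding at 37C/5% CO2, then compound plus 1nM isoproterenol agonist mix for 0.5hr RT. Homogeneous time-resolved fluorescence cAMP detection after 1hr, expressed as 665/615 nm ratio.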

Measured: Potency

Chain of Gonadotropin-releasing hormone receptor (Homo sapiens) (P30968 whole entry, looked up): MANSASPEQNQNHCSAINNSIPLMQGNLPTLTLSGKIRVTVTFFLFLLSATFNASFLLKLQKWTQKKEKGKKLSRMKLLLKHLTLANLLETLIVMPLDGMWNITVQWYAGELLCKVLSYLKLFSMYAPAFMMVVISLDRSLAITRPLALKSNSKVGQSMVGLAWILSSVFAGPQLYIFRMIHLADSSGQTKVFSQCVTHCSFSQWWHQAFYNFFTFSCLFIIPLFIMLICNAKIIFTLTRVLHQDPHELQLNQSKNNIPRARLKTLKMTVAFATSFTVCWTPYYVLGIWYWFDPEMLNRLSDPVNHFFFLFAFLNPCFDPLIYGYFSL
Chain of KiSS-1 receptor (Homo sapiens) (Q969F8 whole entry, looked up): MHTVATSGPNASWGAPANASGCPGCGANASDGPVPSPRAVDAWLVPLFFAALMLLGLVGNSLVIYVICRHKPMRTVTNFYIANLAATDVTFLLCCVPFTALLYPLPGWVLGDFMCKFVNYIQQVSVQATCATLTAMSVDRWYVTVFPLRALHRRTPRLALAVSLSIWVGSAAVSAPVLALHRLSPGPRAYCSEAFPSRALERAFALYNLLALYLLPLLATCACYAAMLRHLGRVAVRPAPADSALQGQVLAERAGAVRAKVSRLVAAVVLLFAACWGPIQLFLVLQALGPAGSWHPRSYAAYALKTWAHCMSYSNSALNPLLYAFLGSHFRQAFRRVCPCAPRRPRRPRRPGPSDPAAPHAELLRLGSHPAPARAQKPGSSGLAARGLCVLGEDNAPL
Chain of Muscarinic acetylcholine receptor M1 (Homo sapiens) (P11229 whole entry, looked up): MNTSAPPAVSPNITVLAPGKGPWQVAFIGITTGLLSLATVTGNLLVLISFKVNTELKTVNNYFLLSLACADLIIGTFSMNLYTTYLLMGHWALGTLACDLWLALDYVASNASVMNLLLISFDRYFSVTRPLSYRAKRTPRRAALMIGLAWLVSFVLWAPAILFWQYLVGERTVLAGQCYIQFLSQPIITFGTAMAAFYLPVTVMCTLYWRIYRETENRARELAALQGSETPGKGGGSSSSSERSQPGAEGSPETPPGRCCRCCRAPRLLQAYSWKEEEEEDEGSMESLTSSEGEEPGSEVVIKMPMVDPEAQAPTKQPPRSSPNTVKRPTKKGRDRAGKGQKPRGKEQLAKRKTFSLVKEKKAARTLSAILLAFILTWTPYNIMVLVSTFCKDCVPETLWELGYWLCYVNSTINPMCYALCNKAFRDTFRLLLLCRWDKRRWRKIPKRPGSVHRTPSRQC
Chain of D(2) dopamine receptor (Homo sapiens) (P14416 whole entry, looked up): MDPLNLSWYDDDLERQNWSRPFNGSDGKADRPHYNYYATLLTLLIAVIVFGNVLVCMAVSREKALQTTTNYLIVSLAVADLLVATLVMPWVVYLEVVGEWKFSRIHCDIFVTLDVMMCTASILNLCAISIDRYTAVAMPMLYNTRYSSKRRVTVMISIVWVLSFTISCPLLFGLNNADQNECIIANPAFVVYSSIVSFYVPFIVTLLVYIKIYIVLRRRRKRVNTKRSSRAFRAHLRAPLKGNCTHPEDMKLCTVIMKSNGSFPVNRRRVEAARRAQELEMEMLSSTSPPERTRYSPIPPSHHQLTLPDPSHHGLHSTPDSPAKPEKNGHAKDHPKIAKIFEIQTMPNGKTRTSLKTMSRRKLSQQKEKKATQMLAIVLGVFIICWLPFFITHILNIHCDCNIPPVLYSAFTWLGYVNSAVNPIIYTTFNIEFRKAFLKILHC
Chain of 5-hydroxytryptamine receptor 2A (Homo sapiens) (P28223 whole entry, looked up): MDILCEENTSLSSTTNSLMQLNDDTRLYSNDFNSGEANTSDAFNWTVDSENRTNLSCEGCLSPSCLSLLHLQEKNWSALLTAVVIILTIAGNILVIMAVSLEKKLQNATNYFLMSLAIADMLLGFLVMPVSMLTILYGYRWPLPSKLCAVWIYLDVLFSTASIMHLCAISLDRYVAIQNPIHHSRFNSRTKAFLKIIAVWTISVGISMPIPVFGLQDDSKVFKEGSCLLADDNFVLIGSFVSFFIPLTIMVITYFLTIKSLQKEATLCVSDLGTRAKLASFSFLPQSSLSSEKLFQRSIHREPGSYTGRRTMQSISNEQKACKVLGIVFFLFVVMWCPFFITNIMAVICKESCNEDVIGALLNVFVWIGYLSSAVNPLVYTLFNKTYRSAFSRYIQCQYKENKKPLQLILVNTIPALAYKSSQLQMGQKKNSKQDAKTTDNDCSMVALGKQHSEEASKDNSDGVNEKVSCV
Chain of Beta-2 adrenergic receptor (Homo sapiens) (P07550 whole entry, looked up): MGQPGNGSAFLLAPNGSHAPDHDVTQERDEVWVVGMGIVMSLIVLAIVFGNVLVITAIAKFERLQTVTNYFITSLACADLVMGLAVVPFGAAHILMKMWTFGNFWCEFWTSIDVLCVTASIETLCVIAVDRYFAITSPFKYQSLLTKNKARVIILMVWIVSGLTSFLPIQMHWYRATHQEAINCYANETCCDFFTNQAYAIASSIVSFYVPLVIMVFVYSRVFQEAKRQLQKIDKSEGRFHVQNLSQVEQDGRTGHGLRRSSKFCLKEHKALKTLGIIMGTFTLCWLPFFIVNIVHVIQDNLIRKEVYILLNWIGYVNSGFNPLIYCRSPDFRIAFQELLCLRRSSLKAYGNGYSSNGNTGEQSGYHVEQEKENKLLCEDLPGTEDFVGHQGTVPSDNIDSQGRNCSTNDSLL

O=C(O)C(Cl)Br (stereo not drawn)
not listed: [20]
inactive: all other assays above

CC(C)c1ccc(NC(=O)N(C)C)cc1
not listed: [20]
inactive: all other assays above

N#Cc1ccccn1
63.7 µM (active) and inactive: [2]
inactive: all other assays above

O=C(Cl)/C=C/C(=O)Cl
active: [14] 1.1 nM
not listed: [20]
inactive: all other assays above

N#CC(Cl)(Cl)Cl
not listed: [15] | [18]
inactive: all other assays above

CCCCCCCCSC(=O)Oc1cc(Cl)nnc1-c1ccccc1
not listed: [15]
inactive: all other assays above

O=C(NCO)NCO
not listed: [15]
inactive: all other assays above

[O-][Cl+]O
not listed: [16]
inactive: all other assays above

ClCC1CO1 (stereo not drawn)
not listed: [15] | [20]
inactive: all other assays above

O=S1OCC2C(CO1)C1(Cl)C(Cl)=C(Cl)C2(Cl)C1(Cl)Cl (stereo not drawn)
active: [1] 48.6 µM and 61.1 µM
37.5 µM (active) and inactive: [14]
43.7 µM (active) and inactive: [13]
not listed: [16] | [17] | [19]
inactive: all other assays above

O=C(O)C(F)(F)C(F)(F)C(F)(F)C(F)(F)C(F)(F)C(F)(F)C(F)(F)C(F)(F)C(F)(F)C(F)(F)F
not listed: [16]
inactive: all other assays above

CCOc1nc(F)cc2nc(S(=O)(=O)Nc3c(Cl)cccc3Cl)nn12
not listed: [16] | [19]
inactive: all other assays above

[O]=[Cr][O][Cr]=[O]
not listed: [16]
inactive: all other assays above

C=CCN=C=S
not listed: [16] | [17]
inactive: all other assays above

C=C(C)C(=O)OCC1CO1 (stereo not drawn)
not listed: [16] | [20]
inactive: all other assays above

CC(Oc1ccc(Cl)cc1Cl)C(=O)O (stereo not drawn)
not listed: [16] | [17]
inactive: all other assays above

CC[N+](=O)[O-]
not listed: [15]
inactive: all other assays above

CN(C)CCO
69.1 µM (active) and inactive: [2]
not listed: [15] | [18]
inactive: all other assays above

CNC(=O)O/N=C/C(C)(C)S(C)=O (stereo not drawn)
not listed: [16] | [17]
inactive: all other assays above

ClCc1ccccc1CCl
active: [2] 61.1 µM
not listed: [15] | [17]
inactive: all other assays above

c1ccc(NNc2ccccc2)cc1
active: [2] 55 µM
not listed: [15]
inactive: all other assays above

CCOC(=O)C(c1c(O)c2ccccc2oc1=O)c1c(O)c2ccccc2oc1=O
not listed: [15]
inactive: all other assays above

C=COCCCl
not listed: [15]
inactive: all other assays above

O=P(Cl)(Cl)Cl
not listed: [15] | [16]
inactive: all other assays above

CC(C)N1C(=O)c2ccccc2NS1(=O)=O
not listed: [15]
inactive: all other assays above

Clc1ccc(Cl)cc1
not listed: [15]
inactive: all other assays above

Clc1ccc(C(c2ccc(Cl)cc2)C(Cl)Cl)cc1
15.6 µM (active) and inactive: [2]
active: [1] 27.8 µM | [10] 41.4 µM | [14] 135 nM
not listed: [16]
inactive: all other assays above

OCCSCSCCO
not listed: [15]
inactive: all other assays above

ClC1=C(Cl)C2(Cl)C3C(Cl)C=CC3C1(Cl)C2(Cl)Cl (stereo not drawn)
active: [1] 27.4 µM and 61.1 µM
not listed: [16]
inactive: all other assays above

BrCCc1ccccc1
not listed: [15]
inactive: all other assays above

CCNc1nc(NC(C)C)nc(OC)n1
not listed: [15]
inactive: all other assays above
